Results filed as inconclusive are left out. Where a call stands in place of a potency, no number is given. Active and inactive are the calls of the source. Calls come from the whole dose curve; as a rule, active = well fitted cell-killing curve with a large enough effect; inconclusive = small, poorly fitted or top-dose-only effect, or effect the other way; inactive = no such curve, though single readings can be large or run the other way.
Experiment: Quantitative High-Throughput drug screen in 47 multiple myeloma cell lines against the NCATS MIPE library collection: MOLP8_DSMZ cell viability assay (AID 1918977); note: nearly all actives have a fitted effect of over 45% in size
Conditions: MOLP8 myeloma viability, CellTiter-Glo ATP luminescence, 48 h; series mostly up to 45.8 µM
Source text: PI: Beverly A. Mock Ph.D.
Laboratory of Cancer Biology and Genetics,
Center for Cancer Research, National Cancer Institute,
National Institute of Health, Bethesda, Maryland
Drug resistance and disease progression are common in multiple myeloma (MM) patients, underscoring the need for new therapeutic combinations. […] We hypothesized that effective combinations would reduce MYC expression and enhance p16 activity. […] These preclinical data identify potentially useful drug combinations for evaluation in drug-resistant MM and reveal potential mechanisms of combined drug sensitivity.
Described herein is the primary MIPE qHTS used to cherrypick compounds. Validated compounds were then further tested for potential synergistic activiy.
[1] Peat TJ, Gaikwad SM, Dubois W, Gyabaah-Kessie N, Zhang S, Gorjifard S, Phyo Z, Andres M, Hughitt VK, Simpson RM, Miller MA, Girvin AT, Taylor A, Williams D, D'Antonio N, Zhang Y, Rajagopalan A, Flietner E, Wilson K, Zhang X, Shinn P, Klumpp-Thomas C, McKnight C, Itkin Z, Chen L, Kazandijian D, Zhang J, Michalowski AM, Simmons JK, Keats J, Thomas CJ, Mock BA. Drug combinations identified by high-throughput screening promote cell cycle transition and upregulate Smad pathways in myeloma. Cancer Lett. 2023 Aug 1;568:216284. doi: 10.1016/j.canlet.2023.216284. Epub 2023 Jun 24. PMID: 37356470; PMCID: PMC10408729.
SEQUENCE No. (e.g., 1, 2, 3, etc.); […] (e.g., Cells, Incubation, Reagent, etc.); VALUE and DESCRIPTION.
1; Cells; 5 uL; white, solid bottom 1536-well Greiner assay plate.
2; Compounds; 23 nL; Kalypsis pin tool (Wako USA) equipped with a 1536-well pin head to transfer to the assay plates.
3; Incubation; 48 hours; 37C incubation.
4; Reagent;5uL; CellTiter Glo (Promega).
5; Detector; 425V; Luminescence; Viewlux PerkinElmer.
NOTES (numbers refer to Sequence numbers above)
1. The cell-based screening methods employed in this study were like those previously published. Briefly, the corresponding myeloma cell lines were screened in 1,536-well plates with 500 cells, 5-uL per well for inhibition of cell viability (assessed by measuring ATP levels with CellTiterGlo).
2. NCATS MIPE 4.0 library of approved and investigational drugs were added using the Kalypsis pin tool. Wells treated with DMSO only for 100% viability and media only for 0% viability were used as controls.
3. The assay plates were covered and incubated for 48 hours in a 37C, 5% CO2 incubator with controlled humidity.
4. After 48 hours, CellTilter-GloTM luminescent substrate mix (Promega) reagent was added to the assay plate and plates we incubated for 5 min at room temperature.
5. Signal was measured as median relative luminescence units on a ViewLux (PerkinElmer) multiplate reader.
[1] Heske CM, Davis MI, Baumgart JT, Wilson K, Gormally MV, Chen L, Zhang X, Ceribelli M, Duveau DY, Guha R, Ferrer M, Arnaldez FI, Ji J, Tran HL, Zhang Y, Mendoza A, Helman LJ, Thomas CJ. Matrix Screen Identifies Synergistic Combination of PARP Inhibitors and Nicotinamide Phosphoribosyltransferase (NAMPT) Inhibitors in Ewing Sarcoma. Clin Cancer Res. 2017 Dec 1;23(23):7301-7311. doi: 10.1158/1078-0432.CCR-17-1121. Epub 2017 Sep 12. PMID: 28899971; PMCID: PMC6636827.
Potency is the fitted concentration of half-maximal effect.

| SMILES | Potency |
| --- | --- |
| CCc1cc(C(N)=S)ccn1 | inactive |
| Cn1nnc2c(C(N)=O)ncn2c1=O | inactive |
| CCN(CC)CC#CCOC(=O)C(O)(c1ccccc1)C1CCCCC1 (stereo not given) | inactive |
| CN1CCN(c2c(F)cc3c(=O)c(C(=O)O)cn(CCF)c3c2F)CC1 | inactive |
| CC(N)C12CC3CC(CC(C3)C1)C2 (stereo not given) | inactive |
| Oc1c(Cl)cc(Cl)c2cccnc12 | 11.8 µM (active) |
| CCc1c2c(nc3ccc(OC(=O)N4CCC(N5CCCCC5)CC4)cc13)-c1cc3c(c(=O)n1C2)COC(=O)[C@]3(O)CC | 0.148 µM (active) |
| CCCCCCNC(=O)n1cc(F)c(=O)[nH]c1=O | 6.62 µM (active) |
| NNC(=O)c1ccncc1 | inactive |
| CO[C@@]12[C@H](COC(N)=O)C3=C(C(=O)C(C)=C(N)C3=O)N1C[C@@H]1N[C@@H]12 | 23.5 µM (active) |
| Cc1nnc(C(=O)NC(C)(C)c2nc(C(=O)NCc3ccc(F)cc3)c(O)c(=O)n2C)o1 | inactive |
| NS(=O)(=O)c1cc2c(cc1Cl)NC(C(Cl)Cl)NS2(=O)=O (stereo not given) | inactive |
| COc1cc(NCc2ccc3nc(N)nc(N)c3c2C)cc(OC)c1OC | 5.26 µM (active) |
| CN(Cc1cc(Br)cc(Br)c1N)C1CCCCC1 | inactive |
| CCC(=O)O[C@]1(C(=O)CCl)[C@@H](C)C[C@H]2[C@@H]3CCC4=CC(=O)C=C[C@]4(C)[C@@]3(F)[C@@H](O)C[C@@]21C | inactive |
| COc1ccc2c(c1)c(CC(=O)OCC(=O)O)c(C)n2C(=O)c1ccc(Cl)cc1 | inactive |
| CNCC[C@H](Oc1cccc2ccccc12)c1cccs1 | 18.7 µM (active) |
| COc1cnc(NS(=O)(=O)c2ccc(N)cc2)nc1 | inactive |
| CCCN[C@H]1CCc2nc(N)sc2C1 | inactive |
| COc1cc(NS(=O)(=O)c2ccc(N)cc2)nc(OC)n1 | inactive |

| SMILES | Potency |
| --- | --- |
| O=C(O)c1cccnc1 | inactive |
| Cc1ccnc2c1NC(=O)c1cccnc1N2C1CC1 | inactive |
| CCOC(=O)[C@H](CCc1ccccc1)N[C@H]1CCc2ccccc2N(CC(=O)O)C1=O | 18.7 µM (active) |
| Nc1nc(N)c2nc(CNc3ccc(C(=O)NC(CCC(=O)O)C(=O)O)cc3)cnc2n1 (stereo not given) | inactive |
| CNS(=O)(=O)CCc1ccc2[nH]cc(C3CCN(C)CC3)c2c1 | inactive |
| Nc1nc(=S)c2[nH]cnc2[nH]1 | 3.32 µM (active) |
| NCCCC(O)(P(=O)(O)O)P(=O)(O)O | inactive |
| Nc1nc(F)nc2c1ncn2[C@@H]1O[C@H](CO)[C@@H](O)[C@@H]1O | 0.166 µM (active) |
| CCCCS(=N)(=O)CCC(N)C(=O)O (stereo not given) | inactive |
| Nc1[nH]c(=O)ncc1F | inactive |
| CCN(C)C(=O)Oc1cccc([C@H](C)N(C)C)c1 | inactive |
| C[C@@H](NCCCc1cccc(C(F)(F)F)c1)c1cccc2ccccc12 | inactive |
| C[C@@H]1CN(c2c(F)c(N)c3c(=O)c(C(=O)O)cn(C4CC4)c3c2F)C[C@H](C)N1 | inactive |
| CC(=O)Oc1ccccc1C(=O)Nc1ncc([N+](=O)[O-])s1 | 34 µM (active) |
| Cc1cc(NS(=O)(=O)c2ccc(N)cc2)no1 | inactive |
| Nc1nc(N)nc(-c2cc(Cl)ccc2Cl)n1 | inactive |
| N[C@@H](C(=O)N[C@@H]1C(=O)N2C(C(=O)O)=C(Cl)CS[C@H]12)c1ccccc1 | inactive |
| CC(C(=O)O)c1ccc2c(c1)CC(=O)c1ccccc1S2 (stereo not given) | inactive |
| O=S(=O)(O)CCS | inactive |
| CCN[C@H]1C[C@H](C)S(=O)(=O)c2sc(S(N)(=O)=O)cc21 | inactive |
